25 compounds from PubChem BioAssay can be followed below.

The source made the active and inactive calls.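 How the source made its calls: active means growth inhibition above 50% at the single 2 µM test dose, taken to imply half-maximal potency below 2 µM; inactive means the rest.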

The test is described as follows: antimalarial activity against Dd2 strain (AID 2302).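 Further: 0% = DMSO untreated growth and 100% = chloroquine plus artemisinin killed control.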 Conditions: P. falciparum Dd2 in RBCs, LDH growth readout, 72 h; at 2 µM; stronger effect = higher value.
Turning to `C[C@@H]1CN(c2cnn(C/C=C/c3ccc(NC(=O)c4ccc5nonc5c4)cc3)c(=O)c2Cl)C[C@H](C)N1`, the growth inhibition was 35% (inactive).

Take `Cc1cccc2[nH]c(-c3ccc(-c4cccc(CNCc5cccc(N)c5)c4)cc3)nc12`: the growth inhibition is 87% (active).

For the compound `CN(C)CC(=O)Nc1ccc(Nc2nccc(NCC(O)c3ccccc3)n2)cc1` (stereo not given), the growth inhibition was 2% (inactive).

In the case of `S=C(NN=Cc1ccccn1)Nc1ccc(Cl)c(Cl)c1`, the growth inhibition was 85% (active).

As for `O=C(n1c(-c2cc3ccccc3n2C(=O)C(F)(F)F)cc2ccccc21)C(F)(F)F`, the growth inhibition is 80% (active).

In the case of `N#Cc1ccc(NC(=O)Nc2ccc3c(c2)CCN(C2CCC2)CC3)cc1`, the growth inhibition is 11% (inactive).

`c1csc(-c2ccc3c(c2)CC(NCc2c[nH]c4cnccc24)C3)c1` (stereo not given): the growth inhibition is 34% (inactive).

Turning to `CCOc1ccc(-c2nonc2NC(=O)c2ccc(OC(C)C)cc2)cc1OCC`, the growth inhibition is 100% (active).

Regarding `O=C(Nc1ccc(Cl)cc1)Nc1ccc2nonc2c1`, the growth inhibition was 77% (active).

On to `CC(=O)c1ccc(NC(=O)C2c3ccccc3C(=O)N(CC(C)C)C2c2cccs2)cc1` (stereo not given), for which the growth inhibition was 51% (active).

For the compound `CC(C)(C)c1ccc(CN2CCC(CNC(=O)c3cc(-c4cccc(F)c4)cs3)C2)cc1` (stereo not given), the growth inhibition is 55% (active).

Take `CCCNC(=O)C1CCN(C(c2ccccc2)c2ccc(Cl)c(Cl)c2)CC1` (stereo not given): the growth inhibition is 90% (active).

Consider `Cc1cccc2[nH]c(-c3ccc(-c4ccc(CNCC5CCCO5)cc4)s3)nc12` (stereo not given), for which the growth inhibition was 96% (active).

Consider `CN1CCN(c2cccc(-c3nnc(-c4ccc(OCC(=O)NCc5ccc(C(F)(F)F)cc5)c([N+](=O)[O-])c4)o3)c2)CC1`, for which the growth inhibition is 44% (inactive).

On to `COc1ccc(NC(=O)[C@H](CC(C)C)Nc2ccnc(Nc3ccccc3)n2)cc1`, for which the growth inhibition is 32% (inactive).

Turning to `CCCCN(C)CC#Cc1ccc(-c2ccc3[nH]c(C)c(Br)c(=O)c3c2)cn1`, the growth inhibition is 93% (active).

Turning to `Clc1ccc(-n2cnc3c(Nc4ccc(Oc5ccccc5)cc4)ncnc32)cc1Cl`, the growth inhibition was 65% (active).

For `CCCCNc1nc(NCCCC)c2c(C)c(Cc3ccccc3)c(NCCCC)nc2n1`, the growth inhibition is 84% (active).

For the compound `O=c1cc(NCCCNCc2cc(C(F)(F)F)ccc2F)[nH]c2ccccc12`, the growth inhibition was 43% (inactive).

Regarding `COc1ccc(NC(=O)[C@H](Cc2ccccc2)Nc2cc(C)nc(NCCc3ccc(F)cc3)n2)cc1`, the growth inhibition is 82% (active).

Take `O=C(NCCN1CCCC1)c1ccc(-c2ccc(-c3nc4ccc(C(F)(F)F)cc4[nH]3)s2)cc1`: the growth inhibition is 65% (active).

As for `COc1ccc2sc(CNCCCNc3cc(=O)c4ccccc4[nH]3)c(Cl)c2c1`, the growth inhibition was 42% (inactive).

`CCc1cn2c3c(cc(C(=O)N[C@@H](Cc4ccccc4)[C@H](O)CNCc4ccccc4)cc13)N(C)S(=O)(=O)CC2`: the growth inhibition was 99% (active).

Take `CS(=O)(=O)N(c1ccc(F)cc1)c1cc(C(=O)N[C@@H](Cc2ccccc2)[C@H](O)CNCc2cccc(C(F)(F)F)c2)cc(N2CCCC2=O)c1`: the growth inhibition is 65% (active).

For `CC(C)(CNCc1ccc(C(F)(F)F)cc1)c1nc(-c2ccc(Cl)c(O)c2)c(-c2ccncc2)[nH]1`, the growth inhibition is 98% (active).
